Laboratory results taken from the supplement of paper PMC9262897, “Low-cost anti-mycobacterial drug discovery using engineered E. coli” (Nature Communications, 2022).
Counter-ions that a name gives are not always drawn. ± gives the standard deviation of the averaged measurements.

How the values were obtained:
Assay in all cases: growth (OD600 after 10 h); higher = more growth (less inhibition)
[1] = tested on: E. coli TESEC Alr+ wild-type control; settings: compound 0.1 mM; raw OD600 reference: median of DMSO wells 0.241, cell-free background 0.041
Description: (§1)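 TESEC Mtb Alr E. coli, or the Alr+ wild-type control, in 384-well plates with Prestwick library compounds at 0.1 mM and 1% DMSO, across arabinose induction levels of 1E3 to 1E7 nM. Growth is read as OD600 after 10 h at 37 °C in triplicate biological replicates.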

[2] = tested on: E. coli TESEC Mtb Alr; settings: compound 0.1 mM
Description: as §1

[3] = tested on: E. coli TESEC Mtb Asd; settings: compound 0.1 mM
Description: (§2)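 TESEC E. coli strains in which the native enzyme is deleted and replaced by arabinose-inducible Mtb Asd, DapB, CysH or TrpD, each grown in its selective medium. Strains were screened against the Prestwick library at 0.1 mM and 1% DMSO in 384-well format at low and high arabinose induction. Growth is read as OD600 after 10 h in triplicate.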

[4] = tested on: E. coli TESEC Mtb DapB; settings: compound 0.1 mM
Description: as §2

[5] = tested on: E. coli TESEC Mtb Alr; settings: compound 0.1 mM; remark: listed apart in the source
Description: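 TESEC Mtb Alr E. coli (ΔaraC ΔtolC ΔentC Δalr ΔdadX, arabinose-inducible Mtb Alr) or the Alr+ wild-type control strain, grown in defined M9-fructose medium without D-alanine in 96-well plates with Prestwick library compounds at 0.1 mM and 1% DMSO. Low Alr induction is 0.1 µM arabinose and high induction is 10 mM arabinose.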

[6] = arabinose 1000 nM, raw OD600 reference: median of DMSO wells 0.294, cell-free background 0.041
[7] = arabinose 10000 nM, raw OD600 reference: median of DMSO wells 0.264, cell-free background 0.041
[8] = arabinose 100000 nM, raw OD600 reference: median of DMSO wells 0.201, cell-free background 0.041
[9] = arabinose 1000000 nM, raw OD600 reference: median of DMSO wells 0.193, cell-free background 0.041
[10] = arabinose 10000000 nM, raw OD600 reference: median of DMSO wells 0.146, cell-free background 0.041
[11] = arabinose induction (level): High, raw OD600 reference: median of DMSO wells 0.331, cell-free background 0.041
[12] = arabinose induction (level): Low, raw OD600 reference: median of DMSO wells 0.417, cell-free background 0.041
[13] = arabinose induction (level): High, raw OD600 reference: median of DMSO wells […], cell-free background 0.041
[14] = arabinose induction (level): Low, raw OD600 reference: median of DMSO wells 0.227, cell-free background 0.041
[15] = arabinose 100 nM, raw OD600 reference: median of DMSO wells 0.413, cell-free background 0.052
[16] = arabinose 10000000 nM, raw OD600 reference: median of DMSO wells […], cell-free background 0.052

Structure (SMILES)	growth [1]	growth [2, 6]	growth [2, 7]	growth [2, 8]	growth [2, 9]	growth [2, 10]	growth [3, 11]	growth [3, 12]	growth [4, 13]	growth [4, 14]	growth [5, 15]	growth [5, 16]
C[C@]12CC[C@@H](O)C[C@@H]1CC[C@@H]1[C@@H]2CC[C@]2(C)C(=O)CC[C@@H]12 [Androsterone]	0.117 ± 0.0044	0.123 ± 0.002	0.212 ± 0.012	0.118 ± 0.0038	0.0932 ± 0.0027	0.0878 ± 0.0015	0.148 ± 0.026	0.324 ± 0.044	0.141 ± 0.013	0.138 ± 0.011	0.3429 ± 0.0014	0.0883 ± 0.011
COc1ccc(Cc2nccc3cc(OC)c(OC)cc23)cc1OC [Papaverine hydrochloride]	0.153 ± 0.0032	0.199 ± 0.0045	0.215 ± 0.0047	0.141 ± 0.0019	0.087 ± 0.0015	0.133 ± 0.0021	0.133 ± 0.013	0.262 ± 0.035	0.148 ± 0.0024	0.161 ± 0.0073	0.397 ± 0.0098	0.22 ± 0.0059
C[C@@H]1CC[C@H]2[C@@H](C)C(=O)O[C@@H]3O[C@@]4(C)CC[C@@H]1[C@]32OO4 [Artemisinin]	0.125 ± 0.01	0.121 ± 0.0046	0.194 ± 0.0057	0.142 ± 0.013	0.109 ± 0.0053	0.135 ± 0.0031	0.219 ± 0.025	0.216 ± 0.042	0.179 ± 0.012	0.191 ± 0.0069	0.348 ± 0.0058	0.135 ± 0.025
CCC1(c2cccc(O)c2)CCCCN(C)C1 (centres undefined) [Meptazinol hydrochloride]	0.2565 ± 0.0013	0.3214 ± 0.0014	0.3 ± 0.0084	0.192 ± 0.015	0.203 ± 0.018	0.139 ± 0.0077	0.176 ± 0.04	0.41 ± 0.095	0.215 ± 0.026	0.217 ± 0.024	0.411 ± 0.014	0.323 ± 0.023
S=C(NC1CCCCC1)N1CCC(c2cnc[nH]2)CC1 [Thioperamide maleate]	0.218 ± 0.0074	0.286 ± 0.015	0.257 ± 0.013	0.17 ± 0.016	0.15 ± 0.0049	0.131 ± 0.0035	0.273 ± 0.013	0.495 ± 0.039	0.201 ± 0.015	0.21 ± 0.008	0.402 ± 0.016	0.299 ± 0.029
C[C@]12CCC(=O)C(O)=C1CC[C@@H]1[C@@H]2CC[C@]2(C)C(=O)CC[C@@H]12 [Formestane]	0.115 ± 0.0066	0.182 ± 0.011	0.228 ± 0.014	0.1 ± 0.0018	0.0848 ± 0.0012	0.1103 ± 0.00057	0.13 ± 0.017	0.25 ± 0.052	0.156 ± 0.01	0.159 ± 0.0083	0.373 ± 0.025	0.133 ± 0.017
CN1CCC2(C)c3cc(O)ccc3N(C)C12 (single isomer, unassigned; (-)) [(-)-Eseroline fumarate salt]	0.225 ± 0.0084	0.287 ± 0.014	0.306 ± 0.0086	0.312 ± 0.015	0.168 ± 0.0079	0.19 ± 0.0049	0.194 ± 0.027	0.402 ± 0.064	0.197 ± 0.0051	0.209 ± 0.034	0.42 ± 0.0066	0.317 ± 0.021
O=C1CC[C@@]2(O)[C@H]3Cc4ccc(O)c5c4[C@@]2(CCN3CC2CC2)[C@H]1O5 [Naltrexone hydrochloride dihydrate]	0.242 ± 0.0065	0.279 ± 0.022	0.2685 ± 0.0019	0.173 ± 0.023	0.175 ± 0.0025	0.139 ± 0.0097	0.224 ± 0.013	0.443 ± 0.05	0.193 ± 0.0052	0.219 ± 0.048	0.4315 ± 0.0022	0.335 ± 0.0091
C[C@]12CCC(=O)C=C1C=C[C@@H]1[C@@H]2CC[C@@]2(C)[C@H]1CC[C@@]2(O)CCC(=O)O [Canrenoic acid potassium salt]	0.227 ± 0.01	0.275 ± 0.025	0.237 ± 0.019	0.16 ± 0.0057	0.163 ± 0.0033	0.15 ± 0.0017	0.214 ± 0.052	0.341 ± 0.03	0.196 ± 0.012	0.211 ± 0.031	0.407 ± 0.0047	0.264 ± 0.011
CN(C)[C@@H]1C(=O)C(C(N)=O)=C(O)[C@@]2(O)C(=O)C3=C(O)c4c(O)cccc4[C@@](C)(O)[C@H]3[C@H](O)[C@@H]12 [Oxytetracycline dihydrate]	0.0451 ± 0.0028	0.0424 ± 0.00089	0.0418 ± 0.00081	0.044 ± 0.0021	0.0421 ± 0.0003	0.04303 ± 0.00012	0.0563 ± 0.0015	0.0587 ± 0.0032	0.0531 ± 0.00076	0.0536 ± 0.0012	0.0627 ± 0.0022	0.0555 ± 0.003
CC(Cc1ccc(O)cc1)NCC(O)c1cc(O)cc(O)c1 (centres undefined) [Fenoterol hydrobromide]	0.241 ± 0.0046	0.283 ± 0.02	0.266 ± 0.0076	0.184 ± 0.0055	0.19 ± 0.0033	0.143 ± 0.0091	0.298 ± 0.046	0.419 ± 0.025	0.201 ± 0.017	0.235 ± 0.05	0.406 ± 0.011	0.344 ± 0.0099
C[C@]12COC(=O)C[C@@H]1CC[C@@H]1[C@@H]2CC[C@@]2(C)[C@H]1CC[C@]2(C)O [Oxandrolone]	0.157 ± 0.0027	0.189 ± 0.0087	0.232 ± 0.0096	0.126 ± 0.0067	0.105 ± 0.005	0.12 ± 0.0015	0.148 ± 0.0058	0.319 ± 0.033	0.14 ± 0.0074	0.154 ± 0.015	0.42 ± 0.0079	0.246 ± 0.019
COc1cc([C@@H]2c3cc4c(cc3[C@H](O)[C@H]3COC(=O)[C@H]23)OCO4)cc(OC)c1OC [Podophyllotoxin]	0.222 ± 0.0075	0.298 ± 0.016	0.271 ± 0.0092	0.168 ± 0.012	0.163 ± 0.0082	0.1495 ± 0.0008	0.443 ± 0.027	0.46 ± 0.053	0.212 ± 0.012	0.261 ± 0.027	0.403 ± 0.015	0.298 ± 0.0059
Oc1cc(Cl)ccc1Oc1ccc(Cl)cc1Cl [Triclosan]	0.0414 ± 0.0012	0.0413 ± 0.0016	0.04137 ± 0.00025	0.04127 ± 0.00015	0.0423 ± 0.0022	0.04107 ± 0.00021	0.0494 ± 0.0062	0.04643 ± 0.00015	0.0466 ± 0.0004	0.0475 ± 0.0016	0.052 ± 0.0048	0.054 ± 0.001
C[N+]1([O-])[C@@H]2C[C@@H](OC(=O)[C@H](CO)c3ccccc3)C[C@H]1[C@@H]1O[C@@H]12 (some centres undefined) [Scopolamin-N-oxide hydrobromide]	0.262 ± 0.013	0.3 ± 0.013	0.28 ± 0.0081	0.24 ± 0.027	0.19 ± 0.0068	0.165 ± 0.0072	0.334 ± 0.068	0.408 ± 0.035	0.221 ± 0.012	0.257 ± 0.025	0.411 ± 0.021	0.347 ± 0.018
CC[C@@]1(O)C(=O)OCc2c1cc1n(c2=O)Cc2cc3ccccc3nc2-1 [Camptothecine (S,+)]	0.2398 ± 0.0022	0.28 ± 0.012	0.267 ± 0.0074	0.192 ± 0.016	0.184 ± 0.0026	0.141 ± 0.0034	0.292 ± 0.075	0.43 ± 0.046	0.199 ± 0.01	0.228 ± 0.039	0.465 ± 0.052	0.434 ± 0.031
CCN[C@@H](C)Cc1cccc(C(F)(F)F)c1 [Dexfenfluramine hydrochloride]	0.23 ± 0.013	0.315 ± 0.0066	0.261 ± 0.0059	0.232 ± 0.027	0.174 ± 0.0053	0.158 ± 0.0058	0.235 ± 0.033	0.335 ± 0.083	0.189 ± 0.0055	0.246 ± 0.0058	0.412 ± 0.0093	0.351 ± 0.026
